The term AC50 denotes the midpoint of the concentration-response curve, whichever way the signal moves.

This is an account of results in PubChem BioAssay (EPA / NIEHS).

Records with an inconclusive call do not appear. Activity calls are given as the source filed them. How the source made its calls: active means hit-call score of the fitted dose curve at least 0.9, where 1 is the maximum; inconclusive means response in the unintended direction; inactive means score below 0.9.

Sequence of Oxysterols receptor LXR-beta (Homo sapiens) (P55055 whole entry, looked up, the tested form may be a part): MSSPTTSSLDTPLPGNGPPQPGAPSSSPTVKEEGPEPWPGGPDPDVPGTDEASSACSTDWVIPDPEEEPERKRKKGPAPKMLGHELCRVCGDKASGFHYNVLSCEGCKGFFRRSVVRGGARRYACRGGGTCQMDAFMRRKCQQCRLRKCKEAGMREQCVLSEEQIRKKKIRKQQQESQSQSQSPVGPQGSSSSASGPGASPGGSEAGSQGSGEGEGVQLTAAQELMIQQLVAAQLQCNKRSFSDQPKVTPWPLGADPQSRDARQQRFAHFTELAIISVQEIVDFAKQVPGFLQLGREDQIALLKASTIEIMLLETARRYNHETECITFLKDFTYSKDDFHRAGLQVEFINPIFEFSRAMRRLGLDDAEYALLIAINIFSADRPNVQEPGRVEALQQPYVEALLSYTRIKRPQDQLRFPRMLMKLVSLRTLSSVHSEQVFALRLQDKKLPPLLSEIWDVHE

For the assay, the target named is Oxysterols receptor LXR-beta (Homo sapiens) (UniProt P55055). Kind of assay: ATG_LXRb_TRANS: Attagene TRANS-FACTORIAL HepG2 Assay for human Liver X Receptor beta (LXRb) (AID 2282981). To be noted: HepG2 Attagene TRANS GAL4-LXRb reporter, mRNA. The procedure:
ATG_TRANS is a cell-based, multiplexed-readout assay that uses HepG2, a human liver cell line, with measurements taken at 24 hours after chemical dosing in a 24-well plate.ATG_LXRb_TRANS is one of 30 assay component(s) measured or calculated from the ATG_TRANS assay. It is designed to make measurements of mRNA induction, a form of inducible reporter, as detected with fluorescence intensity signals by Reverse transcription polymerase chain reaction (RT-PCR) and Capillary electrophoresis technology.Data from the assay component ATG_LXRb_TRANS was analyzed into 1 assay endpoint. This assay endpoint, ATG_LXRb_TRANS, was analyzed in the positive analysis fitting direction relative to DMSO as the negative control and baseline of activity. Using a type of inducible reporter, measures of mRNA for gain-of-signal activity can be used to understand the reporter gene at the transcription factor-level as they relate to the gene NR1H2. Furthermore, this assay endpoint can be referred to as a primary readout, because this assay has produced multiple assay endpoints where this one serves a reporter gene function. To generalize the intended target to other relatable targets, this assay endpoint is annotated to the nuclear receptor intended target family, where the subfamily is non-steroidal.
Human liver HepG2 cells are transiently transfected with multiple reporter transcription units (MRTUs) in 6-well plates using FuGene 6 reagent (Roche; 3 ml FuGene/1 mg DNA). The MRTU constructs are regulated by a cis-regulating element (promoter). […] A major difference between the CIS and TRANS system is that in CIS activities of endogenous TFs are measured, whereas the TRANS assay evaluates changes in activities of exogenous, chimeric NR-Gal4 proteins. […] At the end of 24 hour incubation, total RNA was isolated using TriZol reagent (Invitrogen). The isolated RNA is then reverse-transcribed using oligo(dT) primer and Mo-MLV reverse transcriptase (Invitrogen) with DNAse I (Ambion) treatment for 30 min. The one-tenth of the produced cDNA was amplified by PCR using Taq DNA polymerase (Invitrogen) and two reporter sequence-specific primers. The PCR products were fluorescently labeled by primer extension with 6-arboxyfluorescein (6-FAM) 5'-labeled reporter sequence-specific primer (2 min at 95 C, 20 s at 68 C and 10 min at 72 C) and these products were digested with 5U of HpaI (New England Biolabs) for 2h at 37 C. The fragments were purified using Qiaquick PCR columns (Qiagen), analyzed on an ABI 3130xL genetic analyzer (Applied Biosystems) with peak positions identified by using a set of X-rhodamine (ROX)-labeled MapMarker1000 molecular weight standards (BioVentures). The raw capillary electrophoresis data was processed using Attagraph software (Attagene).
On to `O=C(O)C(F)(OC(F)(F)C(F)(F)C(F)(F)F)C(F)(F)F` (stereo not given), for which the call was inactive.

On to `ClC(Cl)(Cl)c1ccccc1`, for which the compound was called inactive.

In the case of `O=C(O)C(F)(F)C(F)(F)C(=O)O`, the call was inactive.

Turning to `OCC(F)(F)OC(F)(F)C(F)(F)OC(F)(F)C(F)(F)OC(F)(F)F`, the call was inactive.

In the case of `CCOP(=S)(OCC)SCSc1ccc(Cl)cc1`, the compound was called inactive.

On to `ClC(Cl)c1ccccc1`, for which the result was inactive.

With `O=C(O)C1C(C(=O)O)C2(Cl)C(Cl)=C(Cl)C1(Cl)C2(Cl)Cl` (stereo not given), the result was inactive.

In the case of `O=S(=O)(F)C(F)(F)C(F)(F)C(F)(F)C(F)(F)C(F)(F)C(F)(F)C(F)(F)C(F)(F)F`, the call was inactive.

Turning to `CCCCN(CC)C(=O)SCCC`, the outcome was inactive.

As for `c1cc2c3c(cccc3c1)CC2`, the outcome was inactive.

Turning to `c1nc[nH]n1`, the compound was classed as inactive.

Consider `[N-]=[N+]=[N-]`, for which the AC50 was 100 µM (active).

For `c1ccc2c(c1)Nc1ccccc1S2`, the call was inactive.

For the compound `CCOP(=S)(S)OCC`, the outcome was inactive.

Regarding `NNC(N)=S`, the call was inactive.

As to `O=[N+]([O-])c1ccc(Cl)c(Cl)c1`, the outcome was inactive.

Consider `CCOS(=O)(=O)OCC`, for which the result was inactive.

For `Clc1ccc(Oc2ccccc2)cc1`, the compound was called inactive.

Take `Oc1ccc(I)cc1`: the outcome was inactive.

Consider `O=c1ssc(Cl)c1Cl`, for which the result was inactive.

Take `CCCCC(CC)COC(=O)c1c(Br)c(Br)c(Br)c(Br)c1C(=O)OCC(CC)CCCC` (stereo not given): the compound was classed as inactive.

Regarding `c1ccc2c(c1)sc1ccccc12`, the result was inactive.

As to `CCOC(=O)c1ccccc1C(=O)OCC`, the call was inactive.

`CCOC(=O)c1ccccc1N`: the call was inactive.

For `CC(C)(C)N(NC(=O)c1ccc(Cl)cc1)C(=O)c1ccccc1`, the result was inactive.

Turning to `Nc1ccc([N+](=O)[O-])cc1Cl`, the result was inactive.

On to `OCC(F)(F)OC(F)(F)C(F)(F)OC(F)(F)C(F)(F)OC(F)(F)CO`, for which the compound was classed as inactive.

In the case of `Cn1[nH]nnc1=S`, the compound was called inactive.

As to `CCC1(c2ccccc2)C(=O)N=C(O)NC1=O` (stereo not given), the result was inactive.

Regarding `CCOP(=S)(OCC)SCS(=O)(=O)CC`, the compound was called inactive.

In the case of `Nc1ccc2ccccc2c1`, the result was inactive.

Consider `CC(=O)CCc1ccc2c(c1)OCO2`, for which the call was inactive.

With `O=S(=O)(c1ccc(O)cc1)c1ccc(O)cc1`, the compound was called inactive.

As to `O=C(O)C=CC(F)(C(F)(F)F)C(F)(F)F`, the result was inactive.

On to `N#Cc1cc([N+](=O)[O-])ccc1N`, for which the result was inactive.

For `CC(C)(C)OOC(C)(C)C`, the outcome was inactive.

Turning to `CN(C)C(=O)Cl`, the compound was called inactive.

On to `CCCCOCCOP(=O)(OCCOCCCC)OCCOCCCC`, for which the compound was called inactive.

As to `COC(=O)C(F)(F)C(F)(F)OC(F)(C(F)(F)F)C(F)(F)OC(F)=C(F)F` (stereo not given), the call was inactive.

For `O=C(O)C(F)(F)OC(F)(F)C(F)(F)OC(F)(F)F`, the compound was called inactive.
